Each structure is given as a SMILES string. Among all 350,000 compounds or so, about 9,900 (2.8%) were called active. A call without a number means that no potency is given here. About 15% were inconclusive and are not listed. The call rests on the fitted dose curve; in most records, active means well fitted activation curve with a large enough effect; inconclusive means small, poorly fitted or top-dose-only effect; inactive means no such curve, though single readings can be large or run the other way. Only a selection was taken, and actives are over-represented in it overall.
Potency means the concentration at half of the fitted maximal effect.

This assay in a line: A quantitative high throughput screen for small molecules that induce DNA re-replication in MCF 10a normal breast cells. Further: nearly all actives have a fitted effect of over 50% in size. The settings on record: MCF 10A DNA re-replication, Hoechst nuclear intensity, 48 h; series mostly up to 46.1 µM.
For the compound `Cc1cccc(NC(=O)/C(=C\c2ccco2)NC(=O)c2ccccc2)c1`, the Potency result is “inactive”.

As to `COc1ccccc1N1CCN(S(=O)(=O)c2ccc(Cl)cc2)CC1`, the Potency result is “inactive”.

As for `CN=C(Nc1cccc(S(=O)(=O)N2CCOCC2)c1)c1ccccc1`, the Potency entry is “inactive”.

Take `CC(=O)c1cccc(-c2ccc(CN3C(CC(C)C)C(=O)N(Cc4cn(CC5CCCCC5)nn4)CCS3(=O)=O)cc2)c1` (stereo unspecified): the Potency entry is “inactive”.

In the case of `CC(=O)NCC(=O)NC1CCCc2c1cnn2-c1ccccc1F` (stereo unspecified), the Potency result was “inactive”.

For `Cc1cccc(N2CCN(c3ccc(NC(=O)/C=C\C(=O)O)cc3)CC2)c1`, the Potency entry is “inactive”.

Regarding `Cc1ccc(NC(=O)NC2CCCCC2)cc1S(=O)(=O)N1CCOCC1`, the Potency entry is “inactive”.

On to `COc1ccccc1CSc1nc2ccccc2[nH]1`, for which the Potency was 8.2 µM (active).

As for `Cc1ccc(S(=O)(=O)N(C)c2ccc(OCC(=O)OCc3ccc(C#N)cc3)cc2)cc1`, the Potency entry was “inactive”.

As to `Cc1ccc(-n2nc3ccc(NC(=O)/C=C/c4ccco4)cc3n2)cc1C`, the Potency is 8.2 µM (active).

Turning to `O=C(CSc1ccccc1)Nc1cccc(S(=O)(=O)N2CCCCC2)c1`, the Potency result was “inactive”.

Take `CC1=C(C(=O)OCc2ccccc2)C(c2ccc(C(F)(F)F)cc2)NC(=O)N1CCCCCC(=O)O` (stereo unspecified): the Potency entry is “inactive”.

Regarding `O=C(CN1C(=O)COc2ccccc21)NCCN1CCc2ccccc2C1`, the Potency entry is “inactive”.

As for `O=C(N[C@@H](Cc1ccccc1)C(=O)OCc1ccccc1)c1nc[nH]c1C(=O)NC1CCNCC1`, the Potency result was “inactive”.

For the compound `O=C(Nc1ccc(Cl)c(Cl)c1)N1CC=C(c2ccccc2)CC1`, the Potency was 14.6 µM (active).

Turning to `CCOC(=O)C1CCCN(C(=O)CSc2nnc3nc(C)cc(C)n23)C1` (stereo unspecified), the Potency entry was “inactive”.

With `Cc1nc(-c2ccc(Cl)cc2)sc1C(=O)NN`, the Potency was 16.4 µM (active).

In the case of `CC(C)(C)OC(=O)NCCCCCNC(=O)c1nc[nH]c1C(=O)NCc1ccccc1`, the Potency entry was “inactive”.

For `C(#CCN1CCOCC1)CCCN1CCOCC1`, the Potency entry was “inactive”.

As for `COc1cccc(NC(=O)COc2cccnc2[N+](=O)[O-])c1`, the Potency result is “inactive”.

`CCOC(=O)N1CCN(C(=O)CSc2nc(C)nc3c2c(=O)n(C)c(=O)n3C)CC1`: the Potency was 0.651 µM (active).

With `COc1ccc2oc(C(=O)NCc3ccco3)c(C)c2c1`, the Potency result is “inactive”.

Take `COc1ccc(C(C)(C)C)cc1NC(=O)CCN1C(=O)C2CCCCC2C1=O` (stereo unspecified): the Potency result was “inactive”.

For the compound `O=C(COC(=O)c1ccc(F)cc1)NCC1COc2ccccc2O1` (stereo unspecified), the Potency result is “inactive”.

Consider `O=C1c2ccccc2C2=Nc3ccccc3SC(c3ccccc3F)C12` (stereo unspecified), for which the Potency was 6.51 µM (active).

Consider `COc1ccccc1C1=CC(=O)C[C@H](c2ccc(F)cc2)C1`, for which the Potency result is “inactive”.

As to `CN(Cc1ccc(F)cc1)C(=O)CN1C(=O)c2ccccc2S1(=O)=O`, the Potency entry is “inactive”.

Take `COc1ccccc1C1C2=C(COC2=O)Nc2cc3c(cc21)OCO3` (stereo unspecified): the Potency entry is “inactive”.

For the compound `Cc1ccnc(SCC(=O)Nc2cccc(S(=O)(=O)N3CCOCC3)c2)n1`, the Potency result is “inactive”.

Take `CC(=O)Oc1ccc(C(C)=O)c2c1OCCO2`: the Potency entry was “inactive”.

Regarding `O=C1CSc2ccc(C(=O)NCc3ccccn3)cc2N1`, the Potency result is “inactive”.

In the case of `CCN(CC)c1ccc(/C=N/NC(=O)c2cnccn2)c(O)c1`, the Potency is 18.4 µM (active).

For `CCOC(=O)C1(Cc2cccc(OC)c2)CCN(Cc2csc(C(C)=O)c2)CC1`, the Potency is 8.2 µM (active).

As for `O=C(CSc1ccccc1)Nc1cc(Cl)ccc1Oc1ccccc1`, the Potency result was “inactive”.

Turning to `O=C(N/N=C/c1ccc2c(c1)OCO2)C(=O)N1CCCC1`, the Potency result is “inactive”.

With `C/C(=N\NC(=O)c1cccnc1)c1ccc(-c2ccccc2)cc1`, the Potency result was “inactive”.

In the case of `CNC(=O)COC(=O)c1cc(-c2ccc(OC)cc2)nc2ccccc12`, the Potency result was “inactive”.

For the compound `CC(C)(C)OC(=O)C[C@@H]1C/C=C\C[C@@H](CC(=O)N(CCO)Cc2ccccc2)C(=O)N[C@H](Cc2ccccc2)COC1=O`, the Potency was 20.6 µM (active).

As for `CCc1ccccc1OCC(=O)Nc1ccc2c(c1)OCCO2`, the Potency result is “inactive”.

Consider `CC(=O)c1c(N2CCOCC2)nc(=S)n(-c2cc(C)ccc2C)c1C`, for which the Potency was 1.3 µM (active).

As to `CC(=O)Nc1ccc(Nc2cc(C)nc(Nc3ccc(NC(C)=O)cc3)n2)cc1`, the Potency result was “inactive”.

As for `O=C(Nc1ccccc1)c1ccc(NC(=O)c2cccs2)cc1`, the Potency entry was “inactive”.

For `COc1ccc(-c2ccc3c(c2)[C@@H]2C[C@H](N(C)S(=O)(=O)c4ccccc4)[C@H]([C@H](C)O)C(=O)N2CC3)cc1`, the Potency result was “inactive”.

As for `O=C(CN1CCN(c2nc(-c3ccccc3)cs2)CC1)NCc1ccc2c(c1)OCO2`, the Potency was 11.6 µM (active).

For `COc1ccc(Cl)cc1NC(=O)CCN1CCOCC1`, the Potency result was “inactive”.

As to `COc1ccc(CNc2ncnc3ccccc23)cc1`, the Potency result is “inactive”.

For the compound `O=C(O[C@@H]1[C@H](Cc2ccccc2)NS(=O)(=O)[C@H]2C[C@@H]3C=C[C@]12O3)c1ccccc1Br`, the Potency entry was “inactive”.

For `COC(=O)C1CCN(C(=O)COC(=O)c2cc(S(=O)(=O)N3CCOCC3)ccc2C)CC1`, the Potency result was “inactive”.

In the case of `COc1cccc(CC(=O)Nc2nc(-c3ccc(OC)c(OC)c3)cs2)c1`, the Potency entry was “inactive”.

For the compound `CN(CC(=O)O)C(=O)c1ccccc1`, the Potency entry was “inactive”.

Take `O=S(=O)(NCCc1ccccn1)c1cc(Cl)cc(Cl)c1O`: the Potency entry is “inactive”.

Consider `Cc1ccc(C(=O)Nc2ccn(C)n2)cc1`, for which the Potency result is “inactive”.

Consider `CCN(C(=O)COC(=O)c1ccccc1O)c1cccc2ccccc12`, for which the Potency entry is “inactive”.

Consider `CCSc1nsc(NC(=O)Nc2ccccc2OC)n1`, for which the Potency entry was “inactive”.

On to `CCN(/N=C/c1ccccc1)c1cc(=O)n(C)c(=O)[nH]1`, for which the Potency entry was “inactive”.

Turning to `CC(C)(C)OC(=O)N/N=C/c1cn(-c2ccccc2)nc1-c1cccnc1`, the Potency result was “inactive”.

Regarding `CCOC(=O)C1(Cc2cccc(OC)c2)CCN(C(C)COC)CC1` (stereo unspecified), the Potency entry was “inactive”.

With `C=CC[C@H](CC(=O)OC(C)(C)C)C(=O)OC[C@H]1CCCN1C(=O)[C@H](CC=C)CC(=O)N(CCO)Cc1ccccc1`, the Potency result was “inactive”.

As for `CC1CCCCC12NC(=O)N(CC(=O)N1CCN(c3ccccc3)CC1)C2=O` (stereo unspecified), the Potency result is “inactive”.

As for `CC(C)Oc1ccc(CC(=O)NNC(=S)Nc2ccc(Br)cc2)cc1`, the Potency was 16.4 µM (active).

As to `CSc1ncccc1C(=O)Nc1cccc(S(=O)(=O)N2CCOCC2)c1`, the Potency entry was “inactive”.

`CCN(CC)C(=O)N(CC)Cc1ccccc1`: the Potency result was “inactive”.

With `CSc1ncccc1C(=O)Nc1ccc2c(c1)OCO2`, the Potency entry is “inactive”.

Regarding `O=c1cc(N2CCCCC2)c(-c2ccccc2)nn1Cc1cccc(F)c1`, the Potency was 20.6 µM (active).

For the compound `Cc1cccc(OCC(=O)NC(=S)Nc2ccccc2N2CCOCC2)c1`, the Potency entry is “inactive”.

Regarding `COc1ccc2nc(SCC(=O)Nc3c(C)cc(C)cc3C)[nH]c2c1`, the Potency result is “inactive”.

Consider `CC(NC(=O)c1ccc(S(=O)(=O)Nc2ccccc2)cc1)c1ccc(S(N)(=O)=O)cc1` (stereo unspecified), for which the Potency result is “inactive”.

As to `CCCCn1c(=S)[nH]c2ccccc2c1=O`, the Potency entry is “inactive”.

Regarding `CC[C@]1(O)CC2CN(CCc3c([nH]c4ccccc34)[C@@](C(=O)OC)(c3cc4c(cc3OC)N(C=O)[C@H]3[C@@](O)(C(=O)OC)[C@H](OC(C)=O)[C@]5(CC)C=CCN6CC[C@]43[C@@H]65)C2)C1` (stereo partly specified), the Potency is 0.651 µM (active).

With `Cc1nn(Cc2ccccc2)c(C)c1C(=O)NCCN1C(=O)S/C(=C\c2ccc(F)cc2)C1=O`, the Potency result is “inactive”.

Regarding `S=c1[nH]nc(-c2ccc(Cl)cc2)n1CC1CCCO1` (stereo unspecified), the Potency entry was “inactive”.

Turning to `COC(=O)c1cc(NC(=O)Cc2ccccc2[N+](=O)[O-])ccc1Cl`, the Potency result is “inactive”.

For `COc1ccc(-c2cc(C(=O)N(C)Cc3ccccc3)c3ccccc3n2)cc1`, the Potency was 3.66 µM (active).

Take `CC(C)Cn1cnc2c(SCc3ccc(Cl)cc3)nc(N)nc21`: the Potency result was “inactive”.

Take `O=C(Nc1ccc(NC(=O)c2cccs2)cc1)c1ccc2ccccc2c1`: the Potency entry is “inactive”.

Regarding `OCC1(CCc2ccccc2)CCN(Cc2ccc3nsnc3c2)CC1`, the Potency entry was “inactive”.

As to `O=C(CC(O)(C(F)(F)F)C(F)(F)F)Nc1ccc(Cl)c(Cl)c1`, the Potency was 5.8 µM (active).

As to `COC(=O)C1=CO[C@@H](O[C@@H]2O[C@H](CO)[C@@H](O)[C@H](O)[C@H]2O)C2C1C[C@H](O)[C@@H]2C` (stereo partly specified), the Potency result was “inactive”.

For the compound `CCOC(=O)[C@H]1[C@H]2COc3ccc(C)cc3[C@@H]2N2C(=O)CN(Cc3ccc(F)cc3)C(=O)[C@@]12C`, the Potency result is “inactive”.

With `O=C(O)C(=Cc1ccccc1[N+](=O)[O-])c1ccccc1`, the Potency result was “inactive”.

On to `Cc1ccc(N(CC(=O)Nc2cccc(N(C)S(C)(=O)=O)c2)S(C)(=O)=O)cc1`, for which the Potency entry was “inactive”.

In the case of `O=C(OCC(=O)N1CCCCCC1)c1ccc(Cl)nc1`, the Potency result was “inactive”.

On to `CNc1nc(=O)n(C2CCCO2)cc1C` (stereo unspecified), for which the Potency result was “inactive”.

As to `O=C(c1[nH]ncc1-c1ccc(Cl)cc1)C1CO1` (stereo unspecified), the Potency is 3.66 µM (active).

Turning to `O=c1oc2cc(O)ccc2cc1-c1ccc(F)cc1`, the Potency was 14.6 µM (active).

Regarding `CCOC(=O)N1CCN(CC(=O)c2c(C)[nH]c3ccccc23)CC1`, the Potency result was “inactive”.

As for `CCCSc1nc(NCc2ccco2)c2c3c(sc2n1)COC(C)(CC)C3` (stereo unspecified), the Potency is 23.1 µM (active).

With `Cc1ccccc1-c1nc(C#N)c(NCc2ccco2)o1`, the Potency result was “inactive”.

Take `Cc1cc(C)c[n+](-c2nc3ccccc3nc2[N-]S(=O)(=O)c2cccs2)c1`: the Potency result is “inactive”.

In the case of `COc1cc(OC)cc(C(=O)NCC(=O)OCC(=O)NC(C)CCc2ccccc2)c1` (stereo unspecified), the Potency result is “inactive”.

As to `NC(=O)C1(Nc2ccc([N+](=O)[O-])cc2)CCCC1`, the Potency result is “inactive”.

On to `COC(=O)c1ccc(CSc2nnc(N)s2)o1`, for which the Potency result is “inactive”.

As for `Cc1cccc(C)c1NC(=O)C(c1ccccc1)N1CC(=O)Nc2ccccc21` (stereo unspecified), the Potency entry was “inactive”.

Take `CCOc1ccc(/C=C(/C#N)c2nnc(N3CCOCC3)n2-c2ccccc2)cc1OC`: the Potency entry was “inactive”.

As for `COc1ccc(-c2ccc3c(c2)C2CC3CCN2CCC#N)cc1` (stereo unspecified), the Potency result was “inactive”.

For `Cc1ccc(S(=O)(=O)Nc2ccc3c(c2)C(=O)N([C@H](C)CO)C[C@@H](C)[C@@H](CN(C)C(=O)Nc2cccc4ccccc24)O3)cc1`, the Potency entry is “inactive”.

In the case of `CN(C)CCCNC(=O)/C=C/c1ccc(OCc2c(F)cccc2Cl)cc1`, the Potency was 23.1 µM (active).

Turning to `CCOC(=O)c1c(NC(=O)CNC2CCCc3ccccc32)sc(C(N)=O)c1C` (stereo unspecified), the Potency is 16.4 µM (active).

For `COc1ccc(-c2cc(C(=O)NCCCN3CCCC3=O)c3ccccc3n2)cc1OC`, the Potency entry was “inactive”.

For `COc1ccc(C(=O)NCc2ccc(C)cc2)cc1S(=O)(=O)N1CCCC1`, the Potency entry was “inactive”.

For `CN(C)c1ccc(-n2cccc2/C=C2/SC(=Nc3ccc(F)cc3)NC2=O)cc1`, the Potency result is “inactive”.
